Assay: FRG1 expression reporter modulators in myotubes – cell-based, C2C12 myotubes, firefly/Renilla luciferase, luminescence, FRG1 inhibition for FSHD, primary screen (AID 1084)
Conditions: FRG1 promoter luciferase, higher = more signal, called active from +8 up or from −8 down

z-score, inactive:
C#CCCCON=C1[C@H]2CCn3c(=O)n(C)c(=O)n3[C@H]2[C@H](O)[C@@H]2O[C@H]12 0.678
CCCCC#C[C@@H]1C=C[C@H](OC(C)=O)[C@@H](COC(C)=O)O1 -1.28
CO[C@@H]1COC(=O)[C@@H](C)COC(=O)[C@@H](C)NC(=O)CC=C[C@@H]1C 0.156
Cc1ccc(S(=O)(=O)OC[C@H]2CN3[C@H](c4ccc(Br)cc4)[C@@H](C)CC[C@H]3C(=O)O2)cc1 -0.636
COc1ccc(COC(=O)NN=C2C[C@@H](O)[C@@H](O)[C@@H]3[C@@H]4C(=O)N(c5cccc(Oc6ccccc6)c5)C(=O)[C@@H]4CC[C@@H]23)cc1 0.331
O=C1C2=CC[C@H]3C(=O)N(c4cccc(Oc5ccccc5)c4)C(=O)[C@H]3[C@H]2[C@H](O)[C@@H]2O[C@H]12 -0.492
CC(CCN1CCCCc2nc(C)c(C)cc21)=NO[C@H](C)c1cn([C@H](CO)Cc2ccccc2)nn1 2.09
CO[C@@H]1COC(=O)[C@H](CCSC)NC(=O)CC=C[C@@H](C)COC(=O)CCC[C@H]1C 0.0651
CC(CCN1CCCc2nc(C)c(C)cc21)=NO[C@@H](C)c1cc(-c2c(C)cc(C)cc2C)no1 -0.682
CO[C@@H]1COC(=O)[C@@H](C)NC(=O)CC=C[C@@H](C)[C@H](NS(=O)(=O)c2ccc(C)cc2)COC(=O)[C@H](C)NC(=O)CC=C[C@H]1C 0.0404
CCN1C(=O)[C@H]2[C@H]3[C@H](O)[C@H](O)CC(=NOC[C@H]4O[C@H](c5ccccc5)C=C[C@@H]4Oc4ccc(OC)cc4)[C@@H]3CC[C@H]2C1=O 0.52
CCOC(=O)[C@H](CC(C)C)NC(=O)CCC1CC(OC(=O)NCc2cccc3ccccc23)CC2(CCCC(COC(=O)NCC3CCCCC3)O2)O1 (stereo partly specified) 0.791
CC(C)CCN1CCc2nc(COc3ccccc3)c3c(c2C1)CO[C@@H](C)C3 0.0476
COC(=O)CC=C[C@@H](C)[C@@H](C=NO[C@H](C)c1cn([C@H](CO)Cc2ccccc2)nn1)OC 0.0621
CON=C(C)CCC(=O)OC[C@H]1O[C@H](c2ccccc2)C=C[C@@H]1Oc1ccc(OC)cc1 1.89
CCOC(=O)NN=C1C[C@@H](O)[C@@H](O)[C@@H]2[C@@H]3C(=O)N(c4cccc(Oc5ccccc5)c4)C(=O)[C@@H]3CC[C@@H]12 -0.233
CCN1C(=O)[C@H]2[C@H]3[C@H](O)[C@H](O)CC(=NO[C@@H](C)c4cn([C@H](CO)Cc5ccccc5)nn4)[C@@H]3CC[C@H]2C1=O 0.345
COC(=O)CC=C[C@@H](C)[C@@H]1C=C[C@H](O)[C@@H](CO)O1 -0.163
C[C@@H](ON=C1[C@H]2CCn3c(=O)n(-c4ccccc4)c(=O)n3[C@H]2[C@H](O)[C@@H]2O[C@H]12)c1cn([C@@H]2COC[C@H]2O)nn1 1.15
CC(CCC(=O)OC[C@H]1O[C@H](C#Cc2ccccc2)C=C[C@@H]1Oc1ccc(C)cc1)=NO[C@H](C)c1cn([C@H](CO)Cc2ccccc2)nn1 0.546
C#CCCCON=C1C[C@@H](O)[C@@H](O)[C@@H]2[C@@H]3C(=O)N(C(C)(C)C)C(=O)[C@@H]3CC[C@H]12 -0.247
COc1ccc(COC(=O)NN=C2C[C@@H](O)[C@@H](O)[C@@H]3[C@@H]4C(=O)N(C5CCCCC5)C(=O)[C@@H]4CC[C@H]23)cc1 0.248
COC(=O)CC=C[C@H](C)[C@@H](OCc1cccc(Br)c1)[C@@H](C)[C@H](OC)C1CCCCC1 1.23
Cc1ccc(S(=O)(=O)N[C@@H]2COC(=O)[C@@H](C)COC(=O)CC=C[C@H]2C)cc1 0.204
O=C1[C@H]2[C@H]3[C@H](O)[C@H](O)CC(=NO[C@@H]4O[C@H](CO)[C@@H](O)[C@H](O)[C@H]4O)[C@H]3CC[C@H]2C(=O)N1c1cccc(Oc2ccccc2)c1 0.0203
CCC1=NOC(CCC2CC(OC(=O)NCc3cccc4c3OCO4)CC3(CCCC(COC(=O)NCCc4ccccc4OC)O3)O2)C1 (stereo unspecified) 1.02
CCOC(=O)[C@H](CC(C)C)NC(=O)CCC1CC(OC(=O)NCc2cccc3ccccc23)CC2(CCCC(COC(=O)NCCOc3ccccc3)O2)O1 (stereo partly specified) 1.67
O=c1n(Cc2cc3c(cc2Cl)OCO3)c(=O)n2n1CC[C@@H]1C(=NOCc3ccccc3)[C@H]3O[C@H]3[C@@H](O)[C@@H]12 -0.611
COC(=O)[C@@H]1CC[C@H](C)[C@@H](c2ccc(C)cc2)N1C(=O)c1ccc(C=NO[C@@H](C)c2cn([C@H](CO)Cc3ccccc3)nn2)cc1 -3.25
CC(C)=CCCC(C)=CCON=C1C[C@@H](O)[C@@H](O)[C@@H]2[C@@H]3C(=O)N(Cc4ccccc4)C(=O)[C@@H]3CC[C@H]12 0.134
CC(C)C[C@H](NC(=O)CCC1CC(OC(=O)NCc2cccc3ccccc23)CC2(CCCC(COC(=O)NCc3ccccc3)O2)O1)C(=O)NCC(c1ccccc1)c1ccccc1 (stereo partly specified) 0.244
CC(C)CON=C1C[C@@H](O)[C@@H](O)[C@@H]2[C@@H]3C(=O)N(C4CCCCC4)C(=O)[C@@H]3CC[C@@H]12 -0.0468
C[C@@H](c1ccccc1)N1C(=O)[C@H]2[C@H]3[C@H](O)[C@H](O)CC(=NO[C@@H]4O[C@H](CO)[C@@H](O)[C@H](O)[C@H]4O)[C@H]3CC[C@H]2C1=O -0.412
COC(=O)[C@@H]1CC[C@H](C)[C@@H](c2ccc(C)cc2)N1C(=O)c1ccc(C=NOC[C@@H](C)[C@H](OCc2ccccc2)C(C)C)cc1 -0.229
C[C@@H](c1ccccc1)N1C(=O)[C@H]2[C@H]3[C@H](O)[C@H](O)CC(=NOCc4ccccc4)[C@H]3CC[C@H]2C1=O -0.405
COC(=O)CC=C[C@@H](C)[C@@H](C=NOCC[C@@H]1C=C[C@H](OC(C)=O)[C@@H](COC(C)=O)O1)OC 0.799
